This is part of a sample that, as a whole, favours compounds with a hit. Of some 83,000 tested, about 20% had one in any assay.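 Interpretation: 100, growth as untreated; towards 0, rising growth inhibition; 0, no net growth; 0 to -100, cell death. Compounds scoring below 10 were considered active.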 Values without a mark were called inactive. Calls of active or inactive are those of the source.

Holding throughout (experiment): NCI-60 one-dose screen, 48 h (100 = growth as untreated, 0 = no growth, -100 = all killed)
Holding throughout (conditions): 10 µM

The test system of experiment [1] is NCI-H23 lung.
Experiment [2] deals with NCI-H226 lung.
The test system of experiment [3] is NCI-H322M lung.
For experiment [4], the system named is HOP-62 NSCLC.
Experiment [5] deals with NCI-H460 lung.
Experiment [6] has as its system HOP-92 NSCLC.
For experiment [7], the system named is NCI-H522 lung.
In experiment [8] the test system is A549/ATCC NSCLC.
In experiment [9] the test system is 786-0 renal.
In experiment [10] the test system is COLO 205 colon.
Experiment [11] has as its system DU-145 prostate.
In experiment [12] the test system is K-562 leukemia.
Experiment [13] deals with MALME-3M melanoma.
The subject of experiment [14] is MDA-MB-231 breast.
Experiment [15] deals with RXF 393 renal.
Experiment [16] deals with SF-268 CNS.
In experiment [17] the test system is SF-295 CNS.
Experiment [18] has as its system SF-539 CNS.
Experiment [19] has as its system UACC-257 melanoma.
Experiment [20] deals with M14 melanoma.

With `O=C(N=Nc1c(O)[nH]c2ccc(Br)cc12)c1ccc2nc(-c3ccccc3)[nH]c2c1`, the growth is -66.1% (active) in experiment [1]; -47.9% (active) in experiment [2]; -62.9% (active) in [3]; -61.9% (active) in experiment [4]; -73.5% (active) in experiment [5]; -78.8% (active) in experiment [6]. The growth in [7] is -79% (active); in experiment [8], -24.6% (active); in [9] it was -92.9% (active); in experiment [10], -67.5% (active); in experiment [11] it was -60.5% (active); in [12], 1.09% (active). The growth is -99.2% (active) in experiment [13]; -97.5% (active) in experiment [14]; -79.7% (active) in experiment [15]; -53.3% (active) in [16]; -81.9% (active) in experiment [17]; -97.9% (active) in experiment [18]. The growth in experiment [19] was -19.9% (active).
Take `COc1ccc(CCN2C(=O)/C(=C/c3csc(C#N)n3)SC2=S)cc1`: the growth was 24.3% in [1]; 98.5% in experiment [2]; 86.4% in experiment [3]; 83.5% in [4]; 68.2% in [5]; -5.5% (active) in experiment [6]. Besides, the growth in experiment [7] was -69.8% (active); in experiment [8], 89%; in experiment [9] it was -55.2% (active); in experiment [10], -75% (active); in experiment [11] it was 0.405% (active); in experiment [12], 1.79% (active). Further, the growth is 7.27% (active) in [13]; 15.8% in experiment [14]; -3.89% (active) in experiment [15]; 33.2% in experiment [16]; 77.5% in experiment [17]; -17.3% (active) in experiment [18]. For the same molecule, the growth in experiment [19] was -35.3% (active); in [20], -40.6% (active).
On to `COc1ccc(N2N=C(c3ccc4c(c3)OCCO4)CC2c2cccc(NC(=O)CCCNS(=O)(=O)c3ccc(F)cc3)c2)cc1` (stereo not drawn), for which the growth was 85.7% in experiment [1]; 74.5% in experiment [2]; 75% in [3]; 89.6% in experiment [4]; 64.8% in experiment [5]; 81.6% in experiment [6]. Besides, the growth was 58.9% in experiment [7]; 61.8% in experiment [8]; 66.6% in [9]; 84% in experiment [10]; 91.5% in [11]; 56% in [12]. Further, the growth in [13] was 79.7%; in experiment [14], 69.2%; in experiment [15], 68.1%; in experiment [16] it was 56.2%; in experiment [17], 65.2%; in [18], 77.7%. Also, in experiment [19], the growth is 88%.
For the molecule `COc1cccc(/C=N/NC(=O)c2ccc3nc(-c4ccc(Cl)cc4)[nH]c3c2)c1O`, the growth in experiment [1] was -95.2% (active); in experiment [2], -85.8% (active); in experiment [3], -81.6% (active); in experiment [4], -91.9% (active); in [5], -84.4% (active); in experiment [6] it was -85.2% (active). Further, the growth is -83% (active) in [7]; -76.8% (active) in [8]; -90.3% (active) in experiment [9]; -88.8% (active) in experiment [10]; -96.1% (active) in experiment [11]; -37.2% (active) in experiment [12]. Moreover, the growth in experiment [13] was -96.3% (active); in [14] it was -72.8% (active); in experiment [15], -96.5% (active); in experiment [16], -79% (active); in experiment [17], -91.3% (active); in experiment [18] it was -99% (active). Moreover, the growth in experiment [19] was -83.8% (active); in experiment [20], -79.5% (active).
For the molecule `Cn1cc(-c2cc(N)n3nc(-c4c[nH]c5ccc(Br)cc45)cc3n2)c2cccnc21`, the growth was -84% (active) in [1]; -71.2% (active) in experiment [2]; -42% (active) in experiment [3]; -89.6% (active) in experiment [4]; -35.7% (active) in [5]; -67.7% (active) in experiment [6]. Besides, the growth in experiment [7] is -82.8% (active); in experiment [8], -80% (active); in experiment [9], -80.2% (active); in experiment [10], -85.8% (active); in experiment [11] it was -92.5% (active); in experiment [12], -3.96% (active). Moreover, the growth in [13] was -92.4% (active); in [14], -85.6% (active); in [15] it was -85.2% (active); in experiment [16], -45.7% (active); in experiment [17], -91.9% (active); in experiment [18], -97.7% (active). The values for the growth in [19] and in experiment [20] were -84.3% (active) and -85.8% (active), respectively.
In the case of `CC(=O)NNc1ccc2nnc(-c3ccc(Br)cc3)n2n1`, the growth is 91.5% in experiment [1]; 87.8% in experiment [2]; 107% in experiment [3]; 82.5% in [4]; 106% in [5]; 103% in [6]. Further, the growth in experiment [7] was 85.3%; in [8], 95.9%; in experiment [9] it was 86.3%; in experiment [10], 109%; in experiment [11], 103%; in experiment [12], 95.5%. In addition, the growth in experiment [13] was 107%; in [14], 94%; in [15], 68.5%; in experiment [16] it was 102%; in experiment [17], 96.1%; in experiment [18], 90.2%. Also, the growth in experiment [19] was 105%; in experiment [20] it was 98.2%.
Regarding `COc1ccc(/C(C)=N/N=C2C(=O)N(C)c3ccc(Br)cc32)cc1S(N)(=O)=O`, the growth in experiment [1] was 64.1%; in experiment [2], 43.6%; in [3], 80.8%; in experiment [4], 36.2%; in [5], 74.8%; in experiment [6], 28.1%. For the same molecule, the growth in [7] is 45.5%; in [8], 86.1%; in [9], 71.4%; in experiment [10] it was 102%; in experiment [11], 86.1%; in experiment [12], 93.1%. In addition, the growth in experiment [13] was 64.2%; in experiment [14], 56.7%; in [15], 57.4%; in experiment [16], 33.4%; in [17] it was 47.4%; in experiment [18], 43.3%. The growth in [19] was 83.1%; in experiment [20], 87.1%.
As for `O=C1Nc2ccc(Cl)cc2/C1=C/c1cccc(OCc2ccccn2)c1`, the growth is 15.4% in experiment [1]; -21.3% (active) in [2]; 40.1% in experiment [3]; 52.1% in [4]; -16.2% (active) in [5]; -6.11% (active) in experiment [6]. The growth in experiment [7] is -75.5% (active); in [8] it was 40.1%; in experiment [9], -14.4% (active); in [10], -45.9% (active); in experiment [11] it was 6.01% (active); in experiment [12] it was 0.86% (active). Also, the growth is -51.9% (active) in [13]; -50.8% (active) in experiment [14]; -31.4% (active) in [15]; 4.23% (active) in [16]; -42.4% (active) in [17]; -64.4% (active) in [18]. Further, the growth is -0.118% (active) in [19] and -50.5% (active) in experiment [20].
